The whole screen tested about 48,000 compounds, of which about 13,000 (27%) showed an effect of 50% or more. Some of the results follow.
System: Wolbachia pipientis
Experiment: Anti-Wolbachia Cell-Based Screen
Assay type: functional
Parameters: scale not given: in the data most compounds retested in dose-response had high values
Conditions: 5 µM

| Compound | Percent Effect [%] |
| --- | --- |
| COc1cccc(OC2CN(C(=O)CCn3cnnn3)C2)c1 | -0.2846 |
| CC(=O)N1CCCN(CCCc2ccccc2)CC1 | -14.81 |
| Cn1cc(CC2CCN(C(=O)NCc3csc(C4CC4)n3)C2)cn1 (centres undefined) | 102.9 |
| OCc1ccncc1NCc1cnc(-c2ccccn2)s1 | -4.749 |
| CCC(C)N1CCc2c(C(=O)N3CCOCC3)n[nH]c2C1 (centres undefined) | -26.93 |
| O=C1CN(C(=O)c2nnn(-c3ccc(C(F)(F)F)cc3)n2)CCN1 | 7.084 |
| CC(C)c1ncc(CN2C[C@@H](CN3CCCCC3)[C@@H](CO)C2)cn1 | -5.957 |
| CN(C)CCOCC1CN(C(=O)[C@H]2CCCO2)Cc2ccnn2C1 (some centres undefined) | -10.91 |
| COc1ccc(CNCCc2cccc(C(N)=O)c2)cc1C | -2.965 |
| Cc1cc(C)n(CC2CN(c3ccc(C#N)cn3)CCO2)n1 (centres undefined) | 119.8 |
| COc1ccc(CCCC(=O)N2CCCC(n3cccn3)C2)cc1 (centres undefined) | 8.149 |
| CN(C)C(=O)NCc1cc2n(n1)CCCN(CC1CCCNC1)C2 (centres undefined) | -1.604 |
| CC(c1nc(C2CC2)no1)N(C)Cc1ccc(Cl)cc1 (centres undefined) | -4.386 |
| Cc1cc(C)c(CNC(=O)N2CCN(c3ncccn3)CC2)c(=O)[nH]1 | -5.06 |
| O=S(=O)(Cc1ccccc1)c1nnc(N2CCOCC2)s1 | 4.64 |
| CC(C)Oc1ccccc1CNC(=O)N(C)CC(F)F | -6.331 |
| COCC1c2nnn(CC3CC3)c2CCN1C(=O)N1CCCC1 (centres undefined) | -0.306 |
| c1ccc(-c2cc(CC3(NCc4ncc[nH]4)COC3)no2)cc1 | -5.291 |
| O=C(NCC1CC1)[C@H]1CC[C@@H]2[C@@H](CCN2Cc2ccoc2)O1 | 3.009 |
| Cc1nccc([C@@H]2C[C@@H]3CCN(S(C)(=O)=O)C[C@H]3O2)n1 | -4.62 |
| CCN(CC)S(=O)(=O)N(C)Cc1ccncc1 | -6.423 |
| Cc1cccc(-c2nc(C)nn2CC(=O)N(C)C2CC2)c1 | -1.032 |
| Fc1cccc(-n2cc(CN3CCCCC3CCn3ccnc3)cn2)c1 (centres undefined) | -14.22 |
| CN(C)C(C)(C)CNC(=O)C(C)(C)c1ccccc1F | -19.41 |
| COC(=O)CCC(=O)NC1CCCc2cc(OC(F)F)ccc21 (centres undefined) | 7.111 |
| CCN(Cc1ccoc1)C(C(N)=O)c1ccc(Br)cc1 (centres undefined) | 13.69 |
| Cc1nn(C)cc1-c1cc(C(F)(F)F)n(CCCN)n1 | 117.1 |

| Compound | Percent Effect [%] |
| --- | --- |
| CSCCC(Nc1nc(C)cc(C)n1)C(=O)NC1CCCC1 (centres undefined) | 67.42 |
| COc1ccc(C)cc1NC(=O)Nc1cnc(N2CCCC2)nc1 | 135.2 |
| COc1cc2c(cc1OC)CCN(C(=O)Cn1nc(C)cc1C)CC2 | 0.6612 |
| CC(C)CN1CCN(C(=O)c2cccnc2-n2cncn2)CC1 | -9.606 |
| CC(C(=O)NCc1ccnc(OCC(F)(F)F)c1)n1cncn1 (centres undefined) | 8.582 |
| O=C(Nc1nncs1)c1ccc(-n2cnnn2)cc1 | -0.9565 |
| Cl.FC(F)CNc1cnc(C2CCCN2)cn1 (centres undefined) | 111.3 |
| Cc1nnc(NC(=O)CSCc2cc(=O)n3ccccc3n2)s1 | 113.7 |
| c1ccc(Cc2noc(-c3ccc(NCC4CCCCO4)nc3)n2)cc1 (centres undefined) | 127.1 |
| CC(C)(C)C(=O)NCCn1ccc(-c2ccccn2)n1 | 67.15 |
| O=C(CCc1ccccc1)C1CCCN(Cc2cncn2C2CC2)C1 (centres undefined) | -3.844 |
| COC(=O)[C@H]1CN(C(=O)NC(C)C)CCN1C(=O)c1cccs1 | 13.93 |
| CN1CCC(CNC(=O)NCc2ccc(N(C)C)cc2)CC1 | -5.904 |
| COc1ccccc1CC1CCCN(CC(=O)NC2CC2)C1 (centres undefined) | 10.43 |
| COc1ccc(-n2ncc(C(C)NC3Cc4ccccc4C3)c2C)cc1 (centres undefined) | 4.346 |
| COC(=O)N1CC2=CC(C)(C)COc3ccc(OC)c(c32)C1 | 125.4 |
| Cn1ncc2c(=O)[nH]c(CN(Cc3ccco3)C3CCCC3)nc21 | 8.263 |
| CSc1ccc(OCCN2CCNC(=O)CC2)cc1 | 106.2 |
| O=C(Cn1cccn1)N1CCC(Oc2ccc(C(F)(F)F)cn2)CC1 | 107 |
| Cn1cc(CCCNC(=O)NC2CCN(c3ccccc3)C2=O)cn1 (centres undefined) | 20.77 |
| CC(C)c1nc(CN2CCOC(Cn3cncn3)C2)cs1 (centres undefined) | 78.62 |
| Cc1ccc2c(n1)N(CCn1cccn1)CCN(C(=O)NC1CC1)C2.O=C(O)C(F)(F)F | 12.45 |
| Cc1cnc(N2CCOC3(COCCN(c4nccs4)C3)C2)nc1 (centres undefined) | 7.245 |
| CC(C)NC(=O)N1CCC(c2nccn2C(C)C)CC1 | 0.5032 |
| CS(=O)(=O)c1ccc(CNC(=O)N2CCC(C(N)=O)C2)cc1 (centres undefined) | -0.5949 |
| CNC(=O)Cc1ccc(NC(=O)NCc2ncc(C)s2)cc1 | -0.2896 |
| CC(C)NC(=O)N1CCC2(CC(C(=O)NCc3cccnc3)=NO2)C1 (centres undefined) | -3.064 |
